# In the supplement of paper PMC8253809:
# Test system: SUDIPGIV (diffuse intrinsic pontine glioma line)
# Test: growth inhibition (% activity, log2 RLU normalised to DMSO / staurosporine); higher = more growth inhibition
# Conditions: 33 µM
# Method in brief: (§1)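 The growth-inhibition value comes from CellTiter-Glo luminescence, log2-transformed, normalised per plate to % activity between solvent and positive control wells, and taken as the median over replicates. Treatment of pHGG cell lines and H9-derived neural stem cells with approved drugs was at a single final concentration of about 33 μM, in triplicate, for 7 days at 37 °C, 5% CO2.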
row,SMILES,growth inhibition [%]
1,O=c1c(-c2ccc(O)cc2)coc2cc(O)ccc12,-0.853
2,Oc1ncnc2[nH]ncc12,-3.97
3,Oc1ccc(/C=C/c2cc(O)cc(O)c2)cc1,-5.92
4,CCCCCCCCCCCCCCCC[N+](C)(C)C,36.8
5,COc1cc(C(=O)NC2CCCNC2)cc(OC)c1OC (stereo not given),1.23
6,O=C(O[C@H]1CN2CCC1CC2)N1CCc2ccccc2[C@@H]1c1ccccc1,-0.487
7,Cc1nc2n(c(=O)c1CCN1CCC(c3noc4cc(F)ccc34)CC1)CCCC2O (stereo not given),2.36
8,COc1cc2c(cc1Cc1cccc(Cl)c1F)c(=O)c(C(=O)O)cn2[C@H](CO)C(C)C,9.68
9,CC1=C(C(=O)O)N2C(=O)[C@@H](NC(=O)[C@H](N)c3ccccc3)[C@H]2SC1,-1.66
10,COc1ccc(-c2ccc3cc(C(=O)O)ccc3c2)cc1C12CC3CC(CC(C3)C1)C2,3.15
11,COCCCOc1cc(C[C@@H](C[C@H](N)[C@@H](O)C[C@H](C(=O)NCC(C)(C)C(N)=O)C(C)C)C(C)C)ccc1OC,-3.1
12,C=C1CCC(O)CC1=CC=C1CCCC2(C)C1CCC2C(C)CCCC(C)(C)O (stereo not given),3.43
13,COc1cc2c(cc1O)CC[C@@H]1[C@@H]2CC[C@]2(C)[C@@H](O)CC[C@@H]12,20.7
14,[O-]n1ccccc1=S.[O-]n1ccccc1=S.[Zn+2],48.4
15,Nc1ccc(S(=O)(=O)Nc2nccs2)cc1,-1.7
16,CCC1=C(C)CN(C(=O)NCCc2ccc(S(=O)(=O)NC(=O)N[C@H]3CC[C@H](C)CC3)cc2)C1=O,-0.00514
17,CS(=O)(=O)c1ccc([C@@H](O)[C@@H](CF)NC(=O)C(Cl)Cl)cc1,24.6
18,COC(=O)C1=C(C)NC(C)=C(C(=O)OC)C1c1ccccc1[N+](=O)[O-],-2.66
19,CC(C)Cn1cnc2c(N)nc3ccccc3c21,0.0825
20,CCOc1ccc2ccccc2c1C(=O)N[C@@H]1C(=O)N2[C@@H]1SC(C)(C)[C@@H]2C(=O)O,-2.67

row,SMILES,growth inhibition [%]
1,Cc1onc(-c2ccccc2Cl)c1C(=O)N[C@@H]1C(=O)N2[C@@H]1SC(C)(C)[C@@H]2C(=O)O,-0.916
2,O=C[C@H](O)[C@@H](O)[C@H](O)CO,-0.641
3,CO/N=C(\C(=O)N[C@@H]1C(=O)N2C(C(=O)O)=C(Cn3ccc(=N)n3CCO)CS[C@H]12)c1csc(N)n1,-0.702
4,CC(=O)Oc1cc2c(s1)CCN(C(C(=O)C1CC1)c1ccccc1F)C2 (stereo not given),-0.967
5,CC(C)n1c(/C=C/[C@@H](O)C[C@@H](O)CC(=O)O)c(-c2ccc(F)cc2)c2ccccc21,26.2
6,C[C@@H]1CC(=O)NN=C1c1ccc(NN=C(C#N)C#N)cc1,5.05
7,CCCCC1=NC2(CCCC2)C(=O)N1Cc1ccc(-c2ccccc2-c2nnn[nH]2)cc1,-0.0514
8,C[C@@H](O[C@H]1OCCN(Cc2n[nH]c(=O)[nH]2)[C@H]1c1ccc(F)cc1)c1cc(C(F)(F)F)cc(C(F)(F)F)c1,13.5
9,COC(=O)C1=C(C)NC(C)=C(C(=O)OCC(C)C)C1c1ccccc1[N+](=O)[O-] (stereo not given),0.591
10,CC#CCn1c(N2CCC[C@@H](N)C2)nc2c1c(=O)n(Cc1nc(C)c3ccccc3n1)c(=O)n2C,-2.46
11,CC(C)(O/N=C(\C(=O)N[C@@H]1C(=O)N2C(C(=O)[O-])=C(C[n+]3ccccc3)CS[C@H]12)c1csc(N)n1)C(=O)O,-0.671
12,CCC(=O)O[C@@H](O[P@](=O)(CCCCc1ccccc1)CC(=O)N1C[C@H](C2CCCCC2)C[C@H]1C(=O)O)C(C)C,1.26
13,O=C(O)c1cn(C2CC2)c2cc(N3CCNCC3)c(F)cc2c1=O,-1.7
14,N[C@H](C(=O)O)[C@H](O)c1ccc(O)c(O)c1,-1.1
15,COCCCC/C(=N\OCCN)c1ccc(C(F)(F)F)cc1,2.23
16,O=C1c2cccc3c2[C@H](CCC3)CN1[C@@H]1CN2CCC1CC2,-0.551
17,CC(C)(C)C(=O)OCOP(=O)(COCCn1cnc2c(N)ncnc21)OCOC(=O)C(C)(C)C,13.4
18,CCOC(=O)C1=C(C)NC(C)=C(C(=O)OCC)C1c1ccccc1/C=C/C(=O)OC(C)(C)C,12.7
19,Cc1ncc(C[n+]2csc(CCO)c2C)c(N)n1,-0.371
20,CN1c2cc(O)c(N=NC(N)=O)cc2CC1S(=O)(=O)O (stereo not given),-0.34

# Test system: SUDIPGVI (diffuse intrinsic pontine glioma line)
# Test: as above
# Conditions: 33 µM
# Method in brief: as §1
row,SMILES,growth inhibition [%]
1,O=c1c(-c2ccc(O)cc2)coc2cc(O)ccc12,-1.44
2,Oc1ncnc2[nH]ncc12,-6.47
3,Oc1ccc(/C=C/c2cc(O)cc(O)c2)cc1,1.29
4,CCCCCCCCCCCCCCCC[N+](C)(C)C,57.8
5,COc1cc(C(=O)NC2CCCNC2)cc(OC)c1OC (stereo not given),0.918
6,O=C(O[C@H]1CN2CCC1CC2)N1CCc2ccccc2[C@@H]1c1ccccc1,1.06
7,Cc1nc2n(c(=O)c1CCN1CCC(c3noc4cc(F)ccc34)CC1)CCCC2O (stereo not given),-0.7
8,COc1cc2c(cc1Cc1cccc(Cl)c1F)c(=O)c(C(=O)O)cn2[C@H](CO)C(C)C,1.61
9,CC1=C(C(=O)O)N2C(=O)[C@@H](NC(=O)[C@H](N)c3ccccc3)[C@H]2SC1,-13.3
10,COc1ccc(-c2ccc3cc(C(=O)O)ccc3c2)cc1C12CC3CC(CC(C3)C1)C2,-4.99
11,COCCCOc1cc(C[C@@H](C[C@H](N)[C@@H](O)C[C@H](C(=O)NCC(C)(C)C(N)=O)C(C)C)C(C)C)ccc1OC,2.75
12,C=C1CCC(O)CC1=CC=C1CCCC2(C)C1CCC2C(C)CCCC(C)(C)O (stereo not given),-3.1
13,COc1cc2c(cc1O)CC[C@@H]1[C@@H]2CC[C@]2(C)[C@@H](O)CC[C@@H]12,-1.23
14,[O-]n1ccccc1=S.[O-]n1ccccc1=S.[Zn+2],59.2
15,Nc1ccc(S(=O)(=O)Nc2nccs2)cc1,-2.69
16,CCC1=C(C)CN(C(=O)NCCc2ccc(S(=O)(=O)NC(=O)N[C@H]3CC[C@H](C)CC3)cc2)C1=O,1.62
17,CS(=O)(=O)c1ccc([C@@H](O)[C@@H](CF)NC(=O)C(Cl)Cl)cc1,2.59
18,COC(=O)C1=C(C)NC(C)=C(C(=O)OC)C1c1ccccc1[N+](=O)[O-],-7.47
19,CC(C)Cn1cnc2c(N)nc3ccccc3c21,3.61
20,CCOc1ccc2ccccc2c1C(=O)N[C@@H]1C(=O)N2[C@@H]1SC(C)(C)[C@@H]2C(=O)O,-10.4

row,SMILES,growth inhibition [%]
1,Cc1onc(-c2ccccc2Cl)c1C(=O)N[C@@H]1C(=O)N2[C@@H]1SC(C)(C)[C@@H]2C(=O)O,-0.387
2,O=C[C@H](O)[C@@H](O)[C@H](O)CO,-1.35
3,CO/N=C(\C(=O)N[C@@H]1C(=O)N2C(C(=O)O)=C(Cn3ccc(=N)n3CCO)CS[C@H]12)c1csc(N)n1,0.0229
4,CC(=O)Oc1cc2c(s1)CCN(C(C(=O)C1CC1)c1ccccc1F)C2 (stereo not given),-3.04
5,CC(C)n1c(/C=C/[C@@H](O)C[C@@H](O)CC(=O)O)c(-c2ccc(F)cc2)c2ccccc21,0.023
6,C[C@@H]1CC(=O)NN=C1c1ccc(NN=C(C#N)C#N)cc1,1.51
7,CCCCC1=NC2(CCCC2)C(=O)N1Cc1ccc(-c2ccccc2-c2nnn[nH]2)cc1,3.23
8,C[C@@H](O[C@H]1OCCN(Cc2n[nH]c(=O)[nH]2)[C@H]1c1ccc(F)cc1)c1cc(C(F)(F)F)cc(C(F)(F)F)c1,5.21
9,COC(=O)C1=C(C)NC(C)=C(C(=O)OCC(C)C)C1c1ccccc1[N+](=O)[O-] (stereo not given),3.16
10,CC#CCn1c(N2CCC[C@@H](N)C2)nc2c1c(=O)n(Cc1nc(C)c3ccccc3n1)c(=O)n2C,-1.81
11,CC(C)(O/N=C(\C(=O)N[C@@H]1C(=O)N2C(C(=O)[O-])=C(C[n+]3ccccc3)CS[C@H]12)c1csc(N)n1)C(=O)O,2.58
12,CCC(=O)O[C@@H](O[P@](=O)(CCCCc1ccccc1)CC(=O)N1C[C@H](C2CCCCC2)C[C@H]1C(=O)O)C(C)C,3.21
13,O=C(O)c1cn(C2CC2)c2cc(N3CCNCC3)c(F)cc2c1=O,-2.88
14,N[C@H](C(=O)O)[C@H](O)c1ccc(O)c(O)c1,-1.43
15,COCCCC/C(=N\OCCN)c1ccc(C(F)(F)F)cc1,0.798
16,O=C1c2cccc3c2[C@H](CCC3)CN1[C@@H]1CN2CCC1CC2,0.132
17,CC(C)(C)C(=O)OCOP(=O)(COCCn1cnc2c(N)ncnc21)OCOC(=O)C(C)(C)C,2.68
18,CCOC(=O)C1=C(C)NC(C)=C(C(=O)OCC)C1c1ccccc1/C=C/C(=O)OC(C)(C)C,1.91
19,Cc1ncc(C[n+]2csc(CCO)c2C)c(N)n1,0.498
20,CN1c2cc(O)c(N=NC(N)=O)cc2CC1S(=O)(=O)O (stereo not given),0.422
